Measurements reported in PubChem BioAssay AID2284370 (EPA ToxCast).
Inconclusive results are not listed. The source made the active and inactive calls. How the source made its calls: active means hit-call score of the fitted dose curve at least 0.9, where 1 is the maximum; inconclusive means response in the unintended direction; inactive means score below 0.9.

The compounds below were run against human Androgen Receptor (AR), AR (gene 367) (UniProt P10275) (assay: ATG_hAR_EcoTox2: Attagene TRANS-FACTORIAL EcoTox-2 HepG2 Assay for human Androgen Receptor (AR)).
human Androgen Receptor (AR), AR (gene 367), sequence (P10275 whole entry, looked up): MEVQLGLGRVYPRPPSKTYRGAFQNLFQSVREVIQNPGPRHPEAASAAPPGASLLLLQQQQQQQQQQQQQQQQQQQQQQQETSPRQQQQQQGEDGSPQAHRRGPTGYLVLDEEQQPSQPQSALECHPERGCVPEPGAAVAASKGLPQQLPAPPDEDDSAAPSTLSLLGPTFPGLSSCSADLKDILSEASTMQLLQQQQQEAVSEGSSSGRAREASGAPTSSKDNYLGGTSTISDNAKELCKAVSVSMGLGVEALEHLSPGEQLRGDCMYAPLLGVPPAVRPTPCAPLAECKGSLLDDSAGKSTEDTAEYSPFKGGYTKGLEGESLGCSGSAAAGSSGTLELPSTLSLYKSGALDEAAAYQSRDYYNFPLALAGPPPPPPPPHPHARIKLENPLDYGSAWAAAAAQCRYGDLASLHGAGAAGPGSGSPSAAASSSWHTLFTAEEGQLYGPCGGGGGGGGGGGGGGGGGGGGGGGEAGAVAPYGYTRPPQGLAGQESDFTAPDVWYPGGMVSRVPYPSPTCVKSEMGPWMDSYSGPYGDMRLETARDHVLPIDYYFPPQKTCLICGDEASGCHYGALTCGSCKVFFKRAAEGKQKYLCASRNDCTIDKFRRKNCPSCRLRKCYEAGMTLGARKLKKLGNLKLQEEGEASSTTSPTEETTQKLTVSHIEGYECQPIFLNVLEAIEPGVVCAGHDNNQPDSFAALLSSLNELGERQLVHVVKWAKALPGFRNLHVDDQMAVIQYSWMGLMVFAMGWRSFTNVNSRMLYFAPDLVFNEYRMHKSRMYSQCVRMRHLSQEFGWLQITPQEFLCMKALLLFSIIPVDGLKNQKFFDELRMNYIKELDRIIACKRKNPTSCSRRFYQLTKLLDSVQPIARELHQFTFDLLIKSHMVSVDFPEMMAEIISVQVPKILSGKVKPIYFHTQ
Method: ATG_EcoTox2 is a cell-based, multiplexed assay created by modifying the existing Attagene TRANS-FACTORIAL system to include a panel of nuclear receptors from some or all the following species: human (Homo sapiens), african clawed frog (Xenopus laevis), rainbow trout (Oncorhynchus mykiss), japanese medaka (Oryzias latipes), and zebrafish (Danio rerio). The ECOTOX2-FACTORIAL format uses HepG2, a human liver cell line, with measurements taken at 24 hours after chemical dosing in a 24-well plate. ATG_hAR_EcoTox2 is one of 29 assay components calculated in the ATG_EcoTox2 assay. It is designed to make measurements of mRNA induction, a form of inducible reporter, as detected with fluorescence intensity signals by Reverse transcription polymerase chain reaction (RT-PCR) and Capillary electrophoresis technology.The assay endpoint ATG_hAR_EcoTox2 was analyzed in the positive analysis fitting direction relative to DMSO as the negative control and baseline of activity. Using a type of inducible reporter, measures of mRNA for gain-of-signal activity can be used to understand the reporter gene at the transcription factor-level as they relate to the gene AR. Furthermore, this assay endpoint can be referred to as a primary readout, because this assay has produced multiple assay endpoints where this one serves a reporter gene function. To generalize the intended target to other relatable targets, this assay endpoint is annotated to the nuclear receptor intended target family, where the subfamily is steroidal.
Human liver HepG2 cells are transiently transfected with multiple reporter transcription units (MRTUs) in 6-well plates using FuGene 6 reagent (Roche; 3 ml FuGene/1 mg DNA). The MRTU constructs are regulated by a cis-regulating element (promoter). Each RTU expresses a GAL4-UAS that regulates the transcription of a nearby target reporter gene sequence. A major difference between the CIS and TRANS system is that in CIS activities of endogenous TFs are measured, whereas the TRANS assay evaluates changes in activities of exogenous, chimeric NR-Gal4 proteins. […] At the end of 24 hour incubation, total RNA was isolated using TriZol reagent (Invitrogen). The isolated RNA is then reverse-transcribed using oligo(dT) primer and Mo-MLV reverse transcriptase (Invitrogen) with DNAse I (Ambion) treatment for 30 min. The one-tenth of the produced cDNA was amplified by PCR using Taq DNA polymerase (Invitrogen) and two reporter sequence-specific primers. […] The fragments were purified using Qiaquick PCR columns (Qiagen), analyzed on an ABI 3130xL genetic analyzer (Applied Biosystems) with peak positions identified by using a set of X-rhodamine (ROX)-labeled MapMarker1000 molecular weight standards (BioVentures). […]

| Structure (SMILES) | outcome |
| --- | --- |
| Cc1ccc(C)c(OCCCC(C)(C)C(=O)O)c1 | inactive |
| CC(C)(Oc1ccc(C2CC2(Cl)Cl)cc1)C(=O)O (centres undefined) | inactive |
| CC(C)OC(=O)C(C)(C)Oc1ccc(C(=O)c2ccc(Cl)cc2)cc1 | inactive |
| CC(c1cc2ccccc2s1)N(O)C(N)=O (centres undefined) | inactive |
